Measured values: paper PMC5540273 (PLoS ONE, 2017)

What was measured:
Conditions in all cases: concentration: 1 μM, replicates: in singlicate; n = 1
[1] = tested on: T1, RSK1(Kin.Dom.1-N-terminal)
T1 construct: gene RPS6KA1

[2] = tested on: T2, RSK1(Kin.Dom.2-C-terminal)
T2 construct: gene RPS6KA1

[3] = tested on: T3, RSK2(Kin.Dom.1-N-terminal)
T3 construct: gene RPS6KA3

[4] = tested on: T4, RSK2(Kin.Dom.2-C-terminal)
T4 construct: gene RPS6KA3

[5] = tested on: T5, RSK3(Kin.Dom.1-N-terminal)
T5 construct: gene RPS6KA2

[6] = tested on: T6, RSK3(Kin.Dom.2-C-terminal)
T6 construct: gene RPS6KA2

[7] = tested on: T7, RSK4(Kin.Dom.1-N-terminal)
T7 construct: gene RPS6KA6

[8] = tested on: T8, RSK4(Kin.Dom.2-C-terminal)
T8 construct: gene RPS6KA6

[9] = tested on: S6K1
[10] = tested on: SBK1
[11] = tested on: SGK2
[12] = tested on: SGK3
[13] = tested on: SGK
[14] = tested on: SIK2
[15] = tested on: SIK
[16] = tested on: SLK
[17] = tested on: T9, SNARK
T9 construct: gene NUAK2

[18] = tested on: SNRK
[19] = tested on: SRC
[20] = tested on: SRMS
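Further: KINOMEscan kinase panel screen.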

SMILES: Cc1ccc(-c2ccc3c(ccc4sc5c(c43)NC[C@@H](C)N=C5N(C)C)n2)cn1
- %Inh [1]: 0%
- %Inh [2]: 0%
- %Inh [3]: 0%
- %Inh [4]: 0%
- %Inh [5]: 0%
- %Inh [6]: 0%
- %Inh [7]: 0%
- %Inh [8]: 0%
- %Inh [9]: 0%
- %Inh [10]: 0%
- %Inh [11]: 0%
- %Inh [12]: 0%
- %Inh [13]: 0%
- %Inh [14]: 0%
- %Inh [15]: 3%
- %Inh [16]: 0%
- %Inh [17]: 0%
- %Inh [18]: 0%
- %Inh [19]: 0%
- %Inh [20]: 0%

SMILES: CN1C(=O)C(Nc2cc(Cl)c(O)c(Cl)c2)=C(c2ccc(Cl)cc2)C1=O [SB-404321]
- %Inh [1]: 0%
- %Inh [2]: 0%
- %Inh [3]: 5%
- %Inh [4]: 0%
- %Inh [5]: 0%
- %Inh [6]: 9%
- %Inh [7]: 0%
- %Inh [8]: 0%
- %Inh [9]: 17%
- %Inh [10]: 0%
- %Inh [11]: 0%
- %Inh [12]: 0%
- %Inh [13]: 0%
- %Inh [14]: 0%
- %Inh [15]: 0%
- %Inh [16]: 0%
- %Inh [17]: 0%
- %Inh [18]: 0%
- %Inh [19]: 0%
- %Inh [20]: 0%

SMILES: O=C(NCc1cccs1)c1cc(C(=O)c2c(Cl)cccc2Cl)c[nH]1 [GW823670]
- %Inh [1]: 16%
- %Inh [2]: 13%
- %Inh [3]: 2%
- %Inh [4]: 0%
- %Inh [5]: 0%
- %Inh [6]: 18%
- %Inh [7]: 0%
- %Inh [8]: 0%
- %Inh [9]: 7%
- %Inh [10]: 0%
- %Inh [11]: 0%
- %Inh [12]: 0%
- %Inh [13]: 0%
- %Inh [14]: 4%
- %Inh [15]: 4%
- %Inh [16]: 9%
- %Inh [17]: 0%
- %Inh [18]: 0%
- %Inh [19]: 0%
- %Inh [20]: 15%

SMILES: O=C(Nc1n[nH]c2nc(-c3ccccc3)c(Cl)cc12)C1CC1 [SB-734909]
- %Inh [1]: 26%
- %Inh [2]: 0%
- %Inh [3]: 29%
- %Inh [4]: 0%
- %Inh [5]: 0%
- %Inh [6]: 7%
- %Inh [7]: 42%
- %Inh [8]: 1%
- %Inh [9]: 44%
- %Inh [10]: 0%
- %Inh [11]: 5%
- %Inh [12]: 12%
- %Inh [13]: 9%
- %Inh [14]: 27%
- %Inh [15]: 0%
- %Inh [16]: 15%
- %Inh [17]: 0%
- %Inh [18]: 33%
- %Inh [19]: 0%
- %Inh [20]: 0%

SMILES: COc1cccc(C2=C(Nc3cccc(C(=O)O)c3)C(=O)NC2=O)c1 [SB-390770]
- %Inh [1]: 0%
- %Inh [2]: 0%
- %Inh [3]: 4%
- %Inh [4]: 15%
- %Inh [5]: 8%
- %Inh [6]: 0%
- %Inh [7]: 20%
- %Inh [8]: 10%
- %Inh [9]: 6%
- %Inh [10]: 18%
- %Inh [11]: 11%
- %Inh [12]: 48%
- %Inh [13]: 8%
- %Inh [14]: 7%
- %Inh [15]: 10%
- %Inh [16]: 35%
- %Inh [17]: 72%
- %Inh [18]: 0%
- %Inh [19]: 0%
- %Inh [20]: 0%

SMILES: CCn1c(-c2ccoc2)nc2cnccc21 [SB-733887]
- %Inh [1]: 9%
- %Inh [2]: 4%
- %Inh [3]: 0%
- %Inh [4]: 0%
- %Inh [5]: 0%
- %Inh [6]: 0%
- %Inh [7]: 0%
- %Inh [8]: 0%
- %Inh [9]: 18%
- %Inh [10]: 0%
- %Inh [11]: 5%
- %Inh [12]: 4%
- %Inh [13]: 12%
- %Inh [14]: 0%
- %Inh [15]: 0%
- %Inh [16]: 25%
- %Inh [17]: 0%
- %Inh [18]: 0%
- %Inh [19]: 0%
- %Inh [20]: 0%

SMILES: CCc1nc(-c2cccc(C)c2)c(-c2ccncc2)s1
- %Inh [1]: 0%
- %Inh [2]: 91.2%
- %Inh [3]: 0%
- %Inh [4]: 0%
- %Inh [5]: 11%
- %Inh [6]: 10%
- %Inh [7]: 0%
- %Inh [8]: 94.6%
- %Inh [9]: 0%
- %Inh [10]: 0%
- %Inh [11]: 0%
- %Inh [12]: 0%
- %Inh [13]: 0%
- %Inh [14]: 4%
- %Inh [15]: 2%
- %Inh [16]: 26%
- %Inh [17]: 0%
- %Inh [18]: 9%
- %Inh [19]: 0%
- %Inh [20]: 0%

SMILES: Nc1nc(N)c2nc(-c3ccccc3)[nH]c2n1 [SKF-12778]
- %Inh [1]: 0%
- %Inh [2]: 0%
- %Inh [3]: 9%
- %Inh [4]: 9%
- %Inh [5]: 18%
- %Inh [6]: 0%
- %Inh [7]: 15%
- %Inh [8]: 1%
- %Inh [9]: 8%
- %Inh [10]: 10%
- %Inh [11]: 18%
- %Inh [12]: 7%
- %Inh [13]: 15%
- %Inh [14]: 22%
- %Inh [15]: 17%
- %Inh [16]: 21%
- %Inh [17]: 19%
- %Inh [18]: 0%
- %Inh [19]: 19%
- %Inh [20]: 0%

SMILES: C[C@@H]1CC[C@H](C(=O)NC2CCCCC2)CN1c1cc(-c2ccc3c(N)n[nH]c3c2)nc(N)n1 [GSK2291363]
- %Inh [1]: 31%
- %Inh [2]: 6%
- %Inh [3]: 32%
- %Inh [4]: 28%
- %Inh [5]: 23%
- %Inh [6]: 6%
- %Inh [7]: 11%
- %Inh [8]: 26%
- %Inh [9]: 8%
- %Inh [10]: 14%
- %Inh [11]: 0%
- %Inh [12]: 13%
- %Inh [13]: 0%
- %Inh [14]: 3%
- %Inh [15]: 29%
- %Inh [16]: 20%
- %Inh [17]: 31%
- %Inh [18]: 0%
- %Inh [19]: 3%
- %Inh [20]: 11%

SMILES: CCC(=O)c1c(-c2ccccc2)c2cc(Cl)ccc2c(=O)n1Cc1ccc(C(=O)O)cc1
- %Inh [1]: 0%
- %Inh [2]: 0%
- %Inh [3]: 0%
- %Inh [4]: 0%
- %Inh [5]: 0%
- %Inh [6]: 0%
- %Inh [7]: 0%
- %Inh [8]: 0%
- %Inh [9]: 0%
- %Inh [10]: 0%
- %Inh [11]: 6%
- %Inh [12]: 0%
- %Inh [13]: 1%
- %Inh [14]: 7%
- %Inh [15]: 0%
- %Inh [16]: 0%
- %Inh [17]: 0%
- %Inh [18]: 0%
- %Inh [19]: 0%
- %Inh [20]: 0%

SMILES: CC(C)(C)c1ccc(C(=O)Nc2cn3cc(-c4ccccc4)ccc3n2)cc1
- %Inh [1]: 0%
- %Inh [2]: 0%
- %Inh [3]: 3%
- %Inh [4]: 0%
- %Inh [5]: 24%
- %Inh [6]: 100%
- %Inh [7]: 0%
- %Inh [8]: 0%
- %Inh [9]: 0%
- %Inh [10]: 0%
- %Inh [11]: 0%
- %Inh [12]: 0%
- %Inh [13]: 0%
- %Inh [14]: 66%
- %Inh [15]: 0%
- %Inh [16]: 9%
- %Inh [17]: 0%
- %Inh [18]: 0%
- %Inh [19]: 0%
- %Inh [20]: 0%

SMILES: COc1cc(OC)cc(-c2cc3cnc(N)nc3nc2NC(=O)NC(C)(C)C)c1
- %Inh [1]: 23%
- %Inh [2]: 0%
- %Inh [3]: 0%
- %Inh [4]: 0%
- %Inh [5]: 0%
- %Inh [6]: 0%
- %Inh [7]: 0%
- %Inh [8]: 0%
- %Inh [9]: 0%
- %Inh [10]: 0%
- %Inh [11]: 0%
- %Inh [12]: 17%
- %Inh [13]: 0%
- %Inh [14]: 0%
- %Inh [15]: 6%
- %Inh [16]: 0%
- %Inh [17]: 0%
- %Inh [18]: 1%
- %Inh [19]: 0%
- %Inh [20]: 0%
